Inconclusive results are not listed. Calls of active or inactive are those of the source. Calls follow the shape of the dose curve; as a rule, active = well fitted inhibition curve with a large enough effect; inconclusive = small, poorly fitted or top-dose-only effect; inactive = flat fitted curve, though single readings scatter.
target: Calcium and integrin-binding protein 1 (Homo sapiens) (UniProt Q99828); test: Primary qHTS for Identification of Calcium Integrin Binding Protein 1 (CIB1) Competitor (AID 1508620); conditions: CIB1-GST / FITC-alphaIIb peptide fluorescence polarization; series mostly up to 114 µM; activity change, negative = inhibition: at the top concentration;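 also: GST tagged CIB1 binding a fluorescein labelled alphaIIb integrin peptide tracer; top concentration of the series differs between compounds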
Sequence (Q99828 whole entry, looked up): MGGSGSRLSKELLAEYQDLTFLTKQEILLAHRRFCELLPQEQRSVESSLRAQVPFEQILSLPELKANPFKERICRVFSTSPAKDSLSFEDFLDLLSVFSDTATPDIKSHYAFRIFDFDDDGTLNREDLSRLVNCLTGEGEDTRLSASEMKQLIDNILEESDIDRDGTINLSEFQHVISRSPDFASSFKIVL
In short: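 Fluorescence polarization competition: CIB1-GST (1 uM final) preincubated with compound 15 min at room temperature, then FITC-labeled alphaIIb peptide (100 nM final) added for another 15 min. Polarization read at Ex 480/Em 540.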
% is scaled to controls: 0 for no effect and ±100 for the full control effect.

Structure (SMILES)	activity change, negative = inhibition
CC(=O)[C@H]1CC[C@H]2[C@@H]3CC=C4C[C@@H](OS(=O)(=O)O)CC[C@]4(C)[C@H]3CC[C@]12C	2.13% (inactive)
C=C1C(=O)O[C@@H]2C[C@H](C)[C@@H]3CC(=O)[C@H](O)[C@@]3(C)C[C@H]12	-2.82% (inactive)
CC(=O)O[C@H]1C[C@H](OC(C)=O)[C@]2(C)[C@H](CC[C@@]34O[C@@H]3C3=C(C)C(=O)O[C@@H]3C[C@H]42)C1(C)C	-2.86% [at 57.7 µM] (inactive)
CC(=O)OC1C(OC(=O)c2ccccc2)C2C(C)(C)CCC(OC(C)=O)C2(C)C23CCC(C)(C2)C(=O)CC13 (stereo not drawn)	3.8% [at 57.7 µM] (inactive)
Cc1cc(C)c(S(=O)(=O)n2cc(C)cc2C)c(C)c1	6.2% (inactive)
COc1ccc(N(C(=O)Nc2c(C)cccc2C)c2cc(Nc3ccc(N4CCN(C)CC4)cc3)ncn2)c(OC)c1	0.51% (inactive)
NC(N)=N/N=C/c1ccccc1Cl	-4.59% (inactive)
C=C1C(=O)OC2/C=C(/C)C3=CC(=O)C(C)(CC(OC(=O)/C(C)=C/COC(C)=O)C12)O3 (stereo not drawn)	-8.21% [at 57.7 µM] (inactive)

From PubChem BioAssay (NCATS)
